Shown are actives, neighbours in structure and some others; about 21% of the full set was active somewhere.
Pf growth 48h – inhibits P. falciparum growth in the first generation, 48 h; P. falciparum luciferase growth in erythrocytes, 48 h; Potency, µM (series often up to 28.7 µM), for inactives: at the highest dose activity change, negative = inhibition, hits mostly inhibitors; 310,000 tested, 5.9% active; AID 504832; further: potency means the concentration at half of the fitted maximal effect; on the % scale 0 is the no-effect control and ±100 the full control effect
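Parasite viability was followed by luminescence of a genomically integrated firefly luciferase. Cultures held 0.1% parasitemia at 2% hematocrit (final), incubated under 5% CO2 at 37 C.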
CHX counter – affects cycloheximide protein synthesis inhibition readout, counter-screen; max response, %; cell reporter, cycloheximide protein synthesis inhibition counterscreen; 300,000 tested, 12% active; AID 2314; in the data active means max response mostly above about 13%, no sharp cut-off; inactive means mostly below about 14%; further: read at 38.3 µM for the half of the compounds with a filed dose; 0% is about no effect
Shiga toxin inh – inhibitors of Shiga toxin in Vero cells; Vero cells, Shiga toxin protein synthesis inhibition reporter; inhibition, % at 38.7 µM; 290,000 tested, 9.2% active; in the data active means inhibition mostly above about 28%, no sharp cut-off; inactive means mostly below about 43%; further: 0% is about no effect
Pf growth 96h – P. falciparum growth inhibition at 96 hours | P. falciparum luciferase reporter growth, 96 h | Potency, µM (series often up to 28.7 µM), for inactives: top-dose activity change, negative = inhibition, actives largely listed as inhibitors | 320,000 tested, 6.9% active | AID 504834; further: potency means the concentration at half of the fitted maximal effect; on the % scale 0 is the no-effect control and ±100 the full control effect
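Two-generation exposure (96 h) targets delayed-death phenotype. Reporter parasites carrying integrated firefly luciferase, in red cells at 2% hematocrit and 0.05% parasitemia final, kept at 37 C, 5% CO2; luminescence loss indicates inhibition.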
Numbers without * were called inactive; i = inactive; ? = inconclusive; · = no result shown; + = active, no number; [ ] = dose if it differs, or a comment. Unless noted, the call rests on the fitted dose curve; in most records, active means well fitted inhibition curve with a large enough effect; inconclusive means small, poorly fitted or top-dose-only effect, or another doubt; inactive means no such curve, though single readings can be large or run the other way.

SMILES | Pf growth 48h | CHX counter | Shiga toxin inh | Pf growth 96h
COc1ccccc1N(C(=O)c1ccco1)C(C(=O)NC1CCCCC1)c1cc(OC)c(OC)c(OC)c1 (stereo not given) | 0% | -3 | 4 | ?
CN1CCc2c(sc3c2c(=O)n(-c2ccccc2)c2n[nH]c(=S)n32)C1 | 8% | 0 | -13 | 2%
Nc1nonc1-n1nnc(C(=O)N/N=C/c2ccccc2Cl)c1-c1ccccc1 | 8% | -5 | -6 | 64%
Cc1ccnc(NC(=O)c2ccc3c(c2)OCO3)c1 | 261% | 25* | 66* | -7%
Cc1[nH]c2ccccc2c1SCc1nnc(SCc2ccc(Cl)cc2)n1C | 15µM* | -3 | -2 | ?
COc1ccc(C(=O)CN2CCN(c3ncccn3)CC2)cc1 | 9% | 4 | 24 | 15%
COc1ccc(-c2cc(C(=O)O)c(C)o2)cc1OC | ? | -7 | -20 | ·
Cc1cc(OCCN2CCN(S(=O)(=O)c3ccccc3F)CC2)ccc1C(C)C | ? | · | · | 2%
Cc1ccc(C)c(NC(=O)CCC(=O)OC(C(=O)c2ccccc2)c2ccccc2)c1 (stereo not given) | 3% | -3 | -45 | ?
COc1ccccc1C(=O)NCC(c1ccco1)N1CCc2ccccc21 (stereo not given) | 10µM* | · | · | 5.2µM*
O=C(Nc1ccccc1)C1Cc2ccccc2CN1C(=O)c1ccco1 (stereo not given) | · | 57* | 104 | ?
COc1cccc(-c2nc(-c3ccc4c(c3)-c3ccccc3S4(=O)=O)c(-c3ccccc3)[nH]2)c1OC | 9.3µM* | -4 | 10 | ?
COc1ccc(CC(=O)O/N=C(\N)Cc2cccc3ccccc23)cc1OC | 10µM* | 2 | -3 | 278%
Fc1ccccc1Oc1nc(-c2ccncc2)nc2ccccc12 | ? | -2 | 3 | 3.3µM*
C#CCOCCOCCOCCNc1nc(N2CCN(C(=O)CCCCCCCCCCNC(=O)[C@H](CO)n3cc(CCCSC)nn3)CC2)nc(N2CCN(C(=O)CCCCCCCCCCNC(=O)[C@H](CCCN=C(N)N)n3cc(C[C@@H](C)CC)nn3)CC2)n1 | 1.5µM* | · | · | 5.2µM*
COc1cccc(N2CCN(C(=O)CCNS(=O)(=O)c3ccc4c(c3)c(=O)n(C)c(=O)n4C)CC2)c1 | ? | 6 | -14 | 38%
O=C(CSc1nc2ccc(Cl)cc2[nH]1)c1cccs1 | 41% | 58* | 122* | 0%
CCOc1ccc(CC(=O)Nc2c(C(N)=O)oc3ccc(Br)cc23)cc1OCC | · | -2 | -5 | 12µM*
FC(F)(F)c1ccc(Nc2nnnc3ccccc23)cc1 | 1.3µM* | 21* | 36 | 1.5µM*
COc1ccc(C(C)(C)C)cc1NC(=O)CCCN1C(=O)CN(C)C1=O | -2% | · | · | 3%
N#C/C(=C\c1ccc(N2CCOCC2)o1)C(=O)NC1CCCCC1 | ? | 23* | 46* | ?
c1ccc(SCc2nc(-c3cccnc3)no2)cc1 | -50% | 36* | 108* | 25%
Cc1ccc(S(=O)(=O)N2CCC(=O)N(C(COCc3ccc(Cl)cc3)C(C)C)CC2)cc1 (stereo not given) | ? | -4 | -19 | ?
COc1ccccc1N1CCN(C(=O)c2cc3c(=O)n4cccc(C)c4nc3s2)CC1 | 0% | 0 | -23 | ?
CC[n+]1c(C)sc2c3ccsc3ccc21 | 15µM* | 10 | -3 | 33%
SMILES | Pf growth 48h | CHX counter | Shiga toxin inh | Pf growth 96h
Cc1cccnc1NC(=O)CCNC(=O)c1ccccc1Cl | 13% | -3 | 12 | 4%
Cc1ccc(NC(=O)N2CCCCC2)cc1[N+](=O)[O-] | 23% | 10 | 40 | 29%
CCC(C)[C@H](NS(=O)(=O)c1ccc(C)cc1)C(=O)N1CCC(C(=O)N2CCC(C(N)=O)CC2)CC1 (stereo not given in full) | -4% | 0 | -1 | -24%
CCC(C)c1ccc(NC(=S)N2CCN(S(C)(=O)=O)CC2)cc1 (stereo not given) | ? | 2 | -1 | -27%
Fc1ccc(C2CC(c3cccs3)=NN2c2ccccc2)cc1 (stereo not given) | ? | 5 | 19 | -9%
Cc1c(NC(=O)c2cc(-n3cnnc3)ccc2Cl)cccc1-c1nc2ccccc2o1 | -5% | 18* | 26 | ?
Cc1ccccc1NC(=O)Nc1ccccc1C(N)=O | 0% | -3 | 14 | i
CCOC(=O)N1CCN(C(=O)CN(Cc2ccc(Cl)cc2)S(=O)(=O)c2ccccc2)CC1 | 8.3µM* | -2 | 20 | ?
O=C(CN1C(=O)NC2(CCCc3ccccc32)C1=O)NC1CCCCC1 (stereo not given) | 1% | · | · | 3%
O=C(O)CN1C(=O)/C(=C/c2ccccc2Br)Oc2ccccc21 | 27% | 12 | -6 | 37%
Cc1cc(NS(=O)(=O)c2c(C)c(C)cc(C)c2C)no1 | 8% | -5 | -14 | ?
COc1cccc(/C=N/NC(=S)Nc2cccc(S(=O)(=O)N(C)C)c2)c1 | ? | 11 | 24 | 3%
O=C(Nc1ccc(F)cc1)c1ccc2nsnc2c1 | 130% | 46* | 64* | 98%
CNc1cccc2c1C(=O)c1ccccc1C2=O | 83% | 16* | 33 | 2.9µM*
Cc1ccc(NC(=O)CN2CCN(C(=O)c3ccco3)CC2)cc1 | 8% | -4 | -4 | -9%
C/C(CC(=O)Nc1ccc(Cl)c(C(F)(F)F)c1)=N\NC(=O)c1ccccc1O | ? | 22* | 41 | ?
CN1CCN(NC(=O)NC2CCCCC2)CC1 | 18% | -1 | -6 | -20%
CC(C)[C@H](NC(=O)[C@H](CCCCN)NC(=O)[C@@H](NC(=O)[C@@H]1CCCN1C(=O)[C@H](CCCN=C(N)N)NC(=O)[C@H](CCCN=C(N)N)NC(=O)[C@H](CCCCN)NC(=O)[C@H](CCCCN)NC(=O)CNC(=O)[C@@H](NC(=O)[C@@H]1CCCN1C(=O)[C@@H](N)CCCCN)C(C)C)C(C)C)C(=O)N[C@@H](Cc1ccc(O)cc1)C(=O)N1CCC[C@H]1C(=O)O | · | 14 | -8 | ·
Cc1nc(N)sc1C(=O)N/N=C/c1ccc([N+](=O)[O-])cc1 | 16% | -2 | 0 | 20%
COc1cccc(N2CCN(S(=O)(=O)c3ccc4ccccc4c3)CC2)c1 | 12% | · | · | 4%
C=CCNC(=O)c1c(Cl)nc(C)c([N+](=O)[O-])c1C | 3% | -3 | -8 | -8%
COc1ccc(C(=O)N2CCc3c([nH]c4ccccc34)C2C(F)(F)F)cc1 (stereo not given) | ? | -2 | -5 | ?
CCC1CCCCN1S(=O)(=O)c1ccc(S(=O)(=O)N(Cc2cccs2)C2CC2)cc1 (stereo not given) | 8.3µM* | -1 | 28 | 29%
CCN(CC)C(=O)COc1ccc(-c2nnc(Nc3ccc(OC)c(C(=O)NC)c3)c3ccccc23)cc1 | ? | 1 | 5 | 10µM*
C#CCOCCOCCOCCNc1nc(N2CCN(C(=O)CCCCCCCCCCNC(=O)[C@H]([C@@H](C)CC)n3cc(CCCCN=C(N)N)nn3)CC2)nc(N2CCN(C(=O)CCCCCCCCCCNC(=O)[C@H](CO)n3cc(CCCCCN)nn3)CC2)n1 | 5.2µM* | · | · | 5.2µM*
SMILES | Pf growth 48h | CHX counter | Shiga toxin inh | Pf growth 96h
CNC1=C([N+](=O)[O-])CC([N+](=O)[O-])=C(N2CCNCC2)N1C | -2% | 9 | 9 | 2%
COc1ccc(CC(=O)NNc2ncnc3c2cnn3-c2ccc(C)cc2)cc1 | 16% | -1 | -4 | 1%
O=C(Nc1ccc2nc(-c3cccs3)[nH]c2c1)c1ccco1 | 44% | 27* | 60* | ·
COc1ccc(-c2nc3n(c2C)Cc2ccccc2-3)cc1 | 111% | 39* | 130* | 31%
CCn1ccnc1CN(C)Cc1c(C(=O)N2CCCCCCC2)nc2ccc(Cl)cn12 | ? | -3 | -30 | ?
COc1ccccc1CN(CC(=O)NCc1ccc(F)cc1)C(=O)c1csnn1 | -2% | -3 | -11 | 12%
O=C(NCC1CCCCC1)c1cccc([N+](=O)[O-])c1 | 5.2µM* | -2 | 11 | ?
C/C(=N\Nc1ccc(C(=O)O)cc1)c1ccc2c(c1)Nc1ccccc1S2 | ? | 69* | 48* | ?
O=C(O)CCCCCCCCc1cn(CCc2c[nH]c3ccccc23)nn1 | 1% | -1 | -10 | 12%
CC(/C=N/NC(=O)c1nnn(-c2nonc2N)c1CN1CCCCC1)=C\c1ccccc1 | ? | 3 | -4 | 9.3µM*
O=c1c2cnn(-c3ccccc3)c2ncn1CCc1ccccc1 | 81% | 23* | 49* | 66%
Cc1ccc2[nH]c3ccccc3c(=O)c2c1 | · | 28* | 48* | 34%
Cc1ccc(S(=O)(=O)NCCC(=O)NCCOc2ccccc2)cc1 | ? | · | · | -7%

Screens from PubChem.
